High-throughput results from PubChem BioAssay.
HIV TAR-Tat: HIV-1 TAR-Tat binding disruption. AID 1259389. z-score (concentration not given with the values). actives 0.6% (n = 100,000). HIV-1 TAR RNA, Tat peptide displacement FRET; stronger effect = higher value; active = z-score of 3 or more in at least 2 runs
CDC25B CDK2 inh: human CDC25B-CDK2/CyclinA binding inhibition. P30305+P24941. HTRF CDC25B-CDK2/CyclinA binding, anti-His/anti-Flag; stronger effect = higher value. z-score (test concentration not listed). actives 0.72% (n = 94,000); in the data active = z-score above about 3.2
Numbers without * were called inactive; . = not tested or not shown. Sampled rows, rich in hits. Any-hit rate of the full collection: about 0.93%.

SMILES	HIV TAR-Tat	CDC25B CDK2 inh
O=C1c2ccccc2C(=O)c2c(O)c(O)cc(O)c21	3.46	.
Nc1ccc(-c2nc3c(Cl)c(N)ccc3[nH]2)cc1	3.7*	-7.51
CS(=O)(=O)c1nc(S(=O)(=O)c2ccc(Cl)cc2)c(NCc2ccc(F)cc2)s1	1.27	-0.51
Cc1cc(C)cc(C(=O)Nc2c(C)nc3cc(C)ccn3c2=O)c1	1.48	.
COc1ccc(C2CC(=O)N3CN(CCc4ccccc4)CSC3=C2C#N)cc1OC (stereo unspecified)	0.76	-1.4
CCOc1cc(C2CC(=O)N3CN(Cc4ccco4)CSC3=C2C#N)ccc1O (stereo unspecified)	1.73	2.11
Cc1ccc2c(c1)NC(CCC(=O)N1CCN(c3cc(C)ccc3C)CC1)=NS2(=O)=O	1.51	.
O=c1[nH]c2ccc(S(=O)(=O)N3CCN(c4cccc(Cl)c4)CC3)cc2[nH]c1=O	20.5*	15.5
Cc1ccc(NC(=O)Nc2ccc3snnc3c2)cc1	.	-0.55
Cc1c(C(=O)O)sc2ncnc(Nc3ccc(C(C)C)cc3)c12	2.58	.
CCOC(=O)CN1CSC2=C(C#N)C(c3ccc(F)cc3)CC(=O)N2C1 (stereo unspecified)	2.31	-0.34
c1ccc2c(c1)-c1ccccc1C2(c1ccc(N2N=N2)cc1)c1ccc(N2N=N2)cc1	.	-2.1
O=C(CSc1nnc(-c2cccnc2)o1)NCC1CCCO1 (stereo unspecified)	0.82	-1.21
C=CCN1C(=S)N(c2cccc(OC)c2)C2CS(=O)(=O)CC21 (stereo unspecified)	.	-1.42
CC(CC(=O)NCc1ccco1)CC1=NS(=O)(=O)c2ccccc2N1 (stereo unspecified)	9.47*	.
Cc1ccc(C(=O)COC(=O)c2ccc3c(c2)C(=O)N(c2cccc4ccccc24)C3=O)cc1[N+](=O)[O-]	.	-2.43
CC(C)(C)C(=O)NCC(c1cccs1)S(=O)(=O)c1ccc(Cl)cc1 (stereo unspecified)	1.46	.
CCOC(=O)C1=C(C)Nc2nc(SCC)nn2C1c1ccc(F)cc1 (stereo unspecified)	1.63	-1.55
N#Cc1c(NC(=O)c2cc3ncc(Br)cn3n2)sc2c1CCCC2	7.3*	0.64
Cc1ccc(CSc2nc(=O)c3c(n2C)NC(=O)CC3c2ccc3c(c2)OCCO3)cc1 (stereo unspecified)	0.66	1.16
Cc1c(CNC(C)(C)C)c(C(=O)O)c(C)n1Cc1ccc(F)cc1	1.65	.
N=C1C(c2nc3ccccc3[nH]2)=C(O)CN1c1ccc(S(N)(=O)=O)cc1	4.42*	-2.02
CCN(CC)CCNC(=O)C1(c2cccs2)CCOCC1	0.23	.
CCn1cc(C(=O)N2CCc3ccccc3C2)c(=O)c2cc(S(=O)(=O)N3CCC(C)CC3)ccc21	0.58	14.9*
Cc1cc(C)n(-c2nc3c(c(=O)n2CC(N)=O)CCCC3)n1	12.1*	.
SMILES	HIV TAR-Tat	CDC25B CDK2 inh
Cc1ccc(-c2cc3c4c(C)n(C5CCCCC5)c(C)c4c(C)nn3c2)o1	16.6*	-0.58
c1ccc(-c2c3ssnc-3c3ccccc23)cc1	.	16.8*
CSc1ccc(CCNC(=O)CSc2ccsc2[N+](=O)[O-])cc1	0.24	-0.52
CC1(C)CC(=O)C2=C(C1)NC(=S)NC2c1cccc(F)c1 (stereo unspecified)	.	0.53
Nc1ccccc1SC/C=C/CSc1ccccc1N	.	14.9*
CC(=O)NCCNC(=O)c1ccc2c(=O)[nH]c3c(C(=O)NC4CCCC4)sc(=S)n3c2c1	16.4	.
Clc1ccc(-c2csc3ncnc(NCc4ccccc4)c23)cc1	0.25	-0.27
Cc1ccc(Cl)c2c1NC(=O)C2(O)CC(=O)c1ccccc1 (stereo unspecified)	0.17	16.8*
O=C(CSc1ccsc1[N+](=O)[O-])NC1CCCC1	-0.7	-0.96
O=c1[nH]c(SCc2c(F)cccc2Cl)nc2c1CCC2	8.61*	-1.86
Clc1ccc(Cc2nnc3sc(/C=C/c4cccs4)nn23)cc1	1.08	-1.46
O=C(CCc1nc(-c2cccs2)no1)Nc1ccc(Cl)cc1	-0.02	0.1
CCCC1NC(C)=[NH+][B-](c2ccccc2)(c2ccccc2)O1 (stereo unspecified)	.	-2.85
CCCc1cc(=O)n2nc(N3CCC(C(=O)NCCN4CCCCC4)CC3)sc2n1	0.33	-0.58
COc1ccc(OC)c2sc(N(CCCN(C)C)C(=O)c3nc4ccccc4s3)nc12	6.25	.
Cc1ccc(C2CC(=O)N3CN(c4ccc(N(C)C)cc4)CSC3=C2C#N)cc1 (stereo unspecified)	-1.14	6.72*
Cc1c(C(=O)O)sc2ncnc(NC3CCCCC3)c12	5.98*	.
Cc1ccc(S(=O)(=O)c2cn(Cc3ccccc3C)c3nc(C)ccc3c2=O)cc1	0.24	.
COc1ccc(NC(=O)c2sc(=S)n3c2[nH]c(=O)c2sccc23)cc1OC	9.21*	.
Cc1ccc(C)c(S(=O)(=O)Nc2ccc3oc(C)c(C(=O)O)c3c2)c1	14.3*	0.27
CN(Cc1ccccc1)c1nnc(NC(=O)NCc2ccccc2)s1	7.97*	-1.3
O=C(CCC(=O)N1c2ccccc2NC2=C(C(=O)CCC2)C1c1ccco1)NC1CCCCC1 (stereo unspecified)	3.61*	.
C=CCN1C(=O)/C(=C2\SC(=S)N(CCCC)C2=O)c2ccccc21	.	-2.94
Nc1n[nH]c2cc(=O)[nH]c(O)c12	.	-0.59
Cc1ccnc(Nc2nc(-c3ccc(O)c(O)c3)cs2)c1	10.3*	-1.25
SMILES	HIV TAR-Tat	CDC25B CDK2 inh
Cc1ccc(-c2nc3ccc(N)cc3[nH]2)cc1	-7.56	-1.96
Cc1sc2ncn(CC(=O)N(C)C3CCCCC3)c(=O)c2c1S(=O)(=O)N1CCN(C)CC1	-0.17	14.6*
CCOC(=O)c1sc(=S)n(-c2ccc(Cl)cc2)c1N	1.46	.
COc1cccc(Nc2cc(N3CCOCC3)c3noc4c3c2C(=O)c2ccccc2-4)c1	1.44	-2.11
Cc1cc(C)cc(NC(=O)C(C)CS(=O)(=O)c2ccc3c(c2)NC(=O)C(C)S3)c1 (stereo unspecified)	-0.17	.
C=C1c2cccc(O)c2C(O)=C2C(=O)[C@]3(O)C(O)=C(C(N)=O)C(=O)[C@@H](N(C)C)[C@@H]3[C@@H](O)[C@H]12	15.9*	.
C=CCOc1ccc(/C(O)=C2/C(=O)C(=O)N(CCOC)C23C(=O)N(CC)c2ccccc23)cc1C (stereo unspecified)	0.72	-2.89
Cn1c(=O)c2c(c3ccccc31)OC(=O)CC2c1ccco1 (stereo unspecified)	14.2*	-0.48
Cc1c(CNCC2CCCO2)c(C(=O)O)c(C)n1Cc1cccc(F)c1 (stereo unspecified)	1.01	.
COc1cccc(C(=O)Nc2n[nH]c3ccccc23)c1	.	5.16*
COc1ccc(-c2noc(-c3nnn(-c4ccc(OC)cc4)c3N)n2)cc1	1.02	.
CC1(C)OC(=O)C(=Cc2ccc(OCc3ccc(F)cc3)c([N+](=O)[O-])c2)C(=O)O1	.	-1.62
Cc1ccc(-c2cc3c4c(C)n(Cc5ccc6c(c5)OCO6)c(C)c4c(C)nn3c2)o1	35.5*	22.9*
Cc1cc(C)cc(NC(=O)C2CC3CSCN3C23C(=O)Nc2ccccc23)c1 (stereo unspecified)	-0.63	.
COc1ccc(-c2nc3c(c(=O)[nH]2)Cc2cc(Br)cc(OC)c2O3)cc1O	1.72	-1.76
Cc1[nH]n2c(=O)cc(CSc3nnnn3-c3ccccc3)nc2c1-c1ccc(Cl)cc1	23.5*	-2.16
O=C(Cc1cccs1)Nc1ccc(N2CCOCC2)c(Cl)c1	1.83	-1.67
O=C(c1cnc2cc(-c3ccccc3)nn2c1)c1cc(Br)ccc1O	-0.18	-0.74
COc1ccc(-c2c(N)n[nH]c2C)cc1OC	0.76	-2.18
COc1ccccc1C(=O)OCc1cc(=O)n2c3c(sc2n1)CCCC3	1.14	.
Cc1ncc(CO)c2c1Oc1nc(-c3ccc(F)cc3)[nH]c(=O)c1C2	0.72	-1.7
O=C(COCc1cc(-c2cccs2)on1)Nc1ccccc1Br	10.3*	.
Cc1ccccc1Cn1c(/C=C/c2ccco2)nc2ccccc21	-6.72	3.55*
CC(C)Cn1c(=O)c2ccccc2n2c(CCC(=O)N3CCN(c4ccccn4)CC3)nnc12	-0.01	-0.35
CCCCCCn1c(=O)c2c(nc3n2CCN3c2ccc(F)cc2)n(C)c1=O	1.91	.
Cn1c(=O)n(CC(=O)N2CCCC2)c(=O)c2cc(S(=O)(=O)N3CCc4ccccc4C3)ccc21	2.29	.
Cc1ccc(C2C(C#N)=C(N)Oc3ccc4ccccc4c32)cc1 (stereo unspecified)	.	-0.61
